We go through 3 sequences from PMC7862700, “An all-to-all approach to the identification of sequence-specific readers for epigenetic DNA modifications on cytosine”.

Assay in all cases: DAPPL (digital affinity profiling via proximity ligation, sequencing); 10 mM Tris-HCl pH 7.5, 50 mM NaCl, 1 mM DTT, 4% glycerol, room temperature, 30 min; GST-TFs on glutathione beads, 16-mer random dsDNA library, 0.1% formaldehyde crosslink after washing; high values mean tight binding
One assay deals with HSF1 (Homo sapiens, UniProt Q00613 1-529). The conditions noted are these: protein: recombinant; tags: N-terminal GST; chain copies: 3; dsDNA, one strand shown. The method in brief:
(§1)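 A tag-only sample was pooled with DNA-barcoded human transcription factors that had been expressed in yeast as GST fusions and captured on glutathione beads. The pools were incubated for 30 min at room temperature with 200 nmole of a random double-stranded 16-mer DNA library in Tris/NaCl/DTT/glycerol buffer, then washed, crosslinked with 0.1% formaldehyde, proximity-ligated (BsaI/T4 ligase, 1 h, 37 °C), PCR-amplified and sequenced on an Illumina NextSeq500. Binding signal is each hexamer's read frequency for a factor divided by its frequency for the tag-only sample.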

In a further assay the target is T1, ELK1 (Homo sapiens, UniProt P19419 1-428).
T1 sequence: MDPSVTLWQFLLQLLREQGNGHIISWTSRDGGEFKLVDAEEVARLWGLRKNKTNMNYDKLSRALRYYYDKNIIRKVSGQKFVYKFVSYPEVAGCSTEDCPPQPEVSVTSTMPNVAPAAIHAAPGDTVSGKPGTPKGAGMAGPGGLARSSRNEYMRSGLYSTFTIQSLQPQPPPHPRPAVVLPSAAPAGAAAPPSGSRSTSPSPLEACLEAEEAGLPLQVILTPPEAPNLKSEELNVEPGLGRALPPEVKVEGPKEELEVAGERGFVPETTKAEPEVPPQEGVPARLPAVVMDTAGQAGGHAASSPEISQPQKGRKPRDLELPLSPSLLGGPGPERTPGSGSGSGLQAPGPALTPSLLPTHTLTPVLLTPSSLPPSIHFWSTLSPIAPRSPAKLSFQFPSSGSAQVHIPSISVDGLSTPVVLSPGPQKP
The conditions noted are these: protein: recombinant; tags: N-terminal GST; dsDNA, one strand shown. The method in brief:
as §1

The next assay has as its target ELF1 (Homo sapiens, UniProt P32519 1-619). The conditions noted are these: protein: recombinant; tags: N-terminal GST; dsDNA, one strand shown. The method in brief:
as §1

The target in another assay is SPIB (Homo sapiens, UniProt Q01892 1-262). As to conditions: protein: recombinant; tags: N-terminal GST; dsDNA, one strand shown. The method in brief:
as §1

The next assay concerns the target T2, ELK3 (Homo sapiens, UniProt P41970 1-407).
T2 sequence: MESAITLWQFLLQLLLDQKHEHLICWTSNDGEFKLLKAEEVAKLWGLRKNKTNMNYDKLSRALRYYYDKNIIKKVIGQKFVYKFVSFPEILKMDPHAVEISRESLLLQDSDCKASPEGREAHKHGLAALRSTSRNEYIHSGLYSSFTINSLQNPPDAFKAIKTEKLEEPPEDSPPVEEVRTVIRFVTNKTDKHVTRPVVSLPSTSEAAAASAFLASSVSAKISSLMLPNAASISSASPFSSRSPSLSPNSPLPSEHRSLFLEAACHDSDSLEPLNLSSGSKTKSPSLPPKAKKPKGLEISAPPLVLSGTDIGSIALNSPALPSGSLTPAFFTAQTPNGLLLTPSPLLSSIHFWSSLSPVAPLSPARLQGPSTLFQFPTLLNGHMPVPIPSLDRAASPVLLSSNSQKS
As to conditions: protein: recombinant; tags: N-terminal GST; dsDNA, one strand shown. In outline: as §1

The next assay addresses T3, SPIC (Homo sapiens, UniProt Q8N5J4 1-248).
T3 sequence: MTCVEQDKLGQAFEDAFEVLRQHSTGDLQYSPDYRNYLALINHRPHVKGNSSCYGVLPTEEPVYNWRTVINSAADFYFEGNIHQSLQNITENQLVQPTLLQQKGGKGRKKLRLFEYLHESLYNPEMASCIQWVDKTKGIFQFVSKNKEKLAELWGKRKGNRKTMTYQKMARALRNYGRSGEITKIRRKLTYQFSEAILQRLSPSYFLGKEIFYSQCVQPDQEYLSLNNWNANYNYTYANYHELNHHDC
As to conditions: protein: recombinant; tags: N-terminal GST; dsDNA, one strand shown. In outline:
as §1

Another assay concerns the target ELF4 (Homo sapiens, UniProt Q99607 1-663). As to conditions: protein: recombinant; tags: N-terminal GST; dsDNA, one strand shown. In outline: as §1
The target in a further assay is T4, ETV2 (Homo sapiens, UniProt O00321 1-342).
T4 sequence: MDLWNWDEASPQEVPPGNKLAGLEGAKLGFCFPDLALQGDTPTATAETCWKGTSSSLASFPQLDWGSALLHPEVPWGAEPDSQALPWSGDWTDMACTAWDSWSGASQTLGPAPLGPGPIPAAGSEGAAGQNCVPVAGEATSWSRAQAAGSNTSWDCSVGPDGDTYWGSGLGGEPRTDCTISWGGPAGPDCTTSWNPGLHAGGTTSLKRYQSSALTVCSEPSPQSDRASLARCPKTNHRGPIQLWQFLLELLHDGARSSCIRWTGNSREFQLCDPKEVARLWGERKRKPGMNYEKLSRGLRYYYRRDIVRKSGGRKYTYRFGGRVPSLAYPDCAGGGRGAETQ
As to conditions: protein: recombinant; tags: N-terminal GST; dsDNA, one strand shown. In outline:
as §1

For the next assay, the target named is T5, ELF3 (Homo sapiens, UniProt P78545 1-371).
T5 sequence: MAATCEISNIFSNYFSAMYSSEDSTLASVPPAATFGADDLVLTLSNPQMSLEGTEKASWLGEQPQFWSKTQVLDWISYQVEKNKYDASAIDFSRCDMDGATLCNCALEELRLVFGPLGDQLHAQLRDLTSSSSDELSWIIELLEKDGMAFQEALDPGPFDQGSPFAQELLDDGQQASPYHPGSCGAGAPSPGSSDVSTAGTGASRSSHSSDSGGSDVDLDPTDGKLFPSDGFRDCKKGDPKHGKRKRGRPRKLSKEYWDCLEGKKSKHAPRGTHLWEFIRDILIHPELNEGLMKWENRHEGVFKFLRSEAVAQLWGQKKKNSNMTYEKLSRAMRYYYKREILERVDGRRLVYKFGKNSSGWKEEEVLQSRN
As to conditions: protein: recombinant; tags: N-terminal GST; dsDNA, one strand shown. The method in brief: as §1

A further assay addresses T6, ERF (Homo sapiens, UniProt P50548 1-548).
T6 sequence: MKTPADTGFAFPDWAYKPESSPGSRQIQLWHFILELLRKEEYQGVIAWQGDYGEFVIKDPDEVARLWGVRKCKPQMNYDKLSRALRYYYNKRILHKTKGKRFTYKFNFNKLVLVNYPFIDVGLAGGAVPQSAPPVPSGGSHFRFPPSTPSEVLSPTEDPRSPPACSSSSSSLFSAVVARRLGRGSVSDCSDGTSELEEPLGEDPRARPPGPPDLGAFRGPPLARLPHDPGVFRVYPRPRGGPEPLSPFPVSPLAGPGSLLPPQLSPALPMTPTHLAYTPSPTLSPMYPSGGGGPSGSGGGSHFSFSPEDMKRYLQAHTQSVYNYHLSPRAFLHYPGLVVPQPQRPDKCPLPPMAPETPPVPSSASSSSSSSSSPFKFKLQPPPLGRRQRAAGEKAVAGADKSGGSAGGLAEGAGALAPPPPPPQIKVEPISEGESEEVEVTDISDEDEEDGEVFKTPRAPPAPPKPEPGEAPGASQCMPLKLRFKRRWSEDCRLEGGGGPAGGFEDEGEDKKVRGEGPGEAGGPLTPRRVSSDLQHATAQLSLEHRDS
The conditions noted are these: protein: recombinant; tags: N-terminal GST; dsDNA, one strand shown. The method in brief: as §1

Another assay addresses T7, ETV3L (Homo sapiens, UniProt Q6ZN32 1-361).
T7 sequence: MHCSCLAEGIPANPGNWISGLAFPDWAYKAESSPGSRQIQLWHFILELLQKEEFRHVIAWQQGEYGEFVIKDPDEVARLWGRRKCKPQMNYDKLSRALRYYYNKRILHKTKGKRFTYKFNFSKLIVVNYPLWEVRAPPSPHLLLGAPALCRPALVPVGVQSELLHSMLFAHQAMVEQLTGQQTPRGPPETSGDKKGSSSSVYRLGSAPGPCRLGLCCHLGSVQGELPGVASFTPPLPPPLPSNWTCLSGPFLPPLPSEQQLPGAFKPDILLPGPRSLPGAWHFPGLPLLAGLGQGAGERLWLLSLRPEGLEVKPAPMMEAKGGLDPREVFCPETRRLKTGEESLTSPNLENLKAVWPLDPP
The conditions noted are these: protein: recombinant; tags: N-terminal GST; dsDNA, one strand shown. In outline:
as §1

The target of the next assay is T8, ETS2 (Homo sapiens, UniProt P15036 1-469).
T8 sequence: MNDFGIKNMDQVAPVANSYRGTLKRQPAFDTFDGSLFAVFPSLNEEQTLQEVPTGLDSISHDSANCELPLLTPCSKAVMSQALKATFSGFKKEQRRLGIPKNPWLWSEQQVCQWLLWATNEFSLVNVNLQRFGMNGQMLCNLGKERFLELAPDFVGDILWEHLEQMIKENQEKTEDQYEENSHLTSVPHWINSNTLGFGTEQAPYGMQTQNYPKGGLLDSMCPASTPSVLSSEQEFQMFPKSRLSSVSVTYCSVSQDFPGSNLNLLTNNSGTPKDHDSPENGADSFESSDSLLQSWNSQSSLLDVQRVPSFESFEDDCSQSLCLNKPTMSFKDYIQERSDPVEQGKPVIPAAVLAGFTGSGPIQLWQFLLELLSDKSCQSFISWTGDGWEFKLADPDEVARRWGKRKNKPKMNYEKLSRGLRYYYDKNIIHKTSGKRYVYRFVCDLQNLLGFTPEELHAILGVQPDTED
The conditions noted are these: protein: recombinant; tags: N-terminal GST; dsDNA, one strand shown. In outline: as §1

Sequence of HSF1 (Q00613 whole entry, the tested form may be a part): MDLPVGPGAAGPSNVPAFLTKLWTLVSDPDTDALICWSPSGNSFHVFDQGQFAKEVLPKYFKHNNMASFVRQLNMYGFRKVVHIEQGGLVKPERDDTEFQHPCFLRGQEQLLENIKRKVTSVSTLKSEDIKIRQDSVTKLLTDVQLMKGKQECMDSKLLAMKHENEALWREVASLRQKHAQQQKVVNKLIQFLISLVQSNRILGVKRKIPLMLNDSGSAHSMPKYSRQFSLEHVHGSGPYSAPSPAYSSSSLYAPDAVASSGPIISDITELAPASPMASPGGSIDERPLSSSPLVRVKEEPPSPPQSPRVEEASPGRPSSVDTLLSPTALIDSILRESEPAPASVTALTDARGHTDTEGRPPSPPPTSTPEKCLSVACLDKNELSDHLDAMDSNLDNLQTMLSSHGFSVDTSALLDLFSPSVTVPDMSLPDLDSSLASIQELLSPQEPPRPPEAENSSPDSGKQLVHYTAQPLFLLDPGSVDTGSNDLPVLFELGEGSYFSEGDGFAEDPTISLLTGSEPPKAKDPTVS
Sequence of ELF1 (P32519 whole entry): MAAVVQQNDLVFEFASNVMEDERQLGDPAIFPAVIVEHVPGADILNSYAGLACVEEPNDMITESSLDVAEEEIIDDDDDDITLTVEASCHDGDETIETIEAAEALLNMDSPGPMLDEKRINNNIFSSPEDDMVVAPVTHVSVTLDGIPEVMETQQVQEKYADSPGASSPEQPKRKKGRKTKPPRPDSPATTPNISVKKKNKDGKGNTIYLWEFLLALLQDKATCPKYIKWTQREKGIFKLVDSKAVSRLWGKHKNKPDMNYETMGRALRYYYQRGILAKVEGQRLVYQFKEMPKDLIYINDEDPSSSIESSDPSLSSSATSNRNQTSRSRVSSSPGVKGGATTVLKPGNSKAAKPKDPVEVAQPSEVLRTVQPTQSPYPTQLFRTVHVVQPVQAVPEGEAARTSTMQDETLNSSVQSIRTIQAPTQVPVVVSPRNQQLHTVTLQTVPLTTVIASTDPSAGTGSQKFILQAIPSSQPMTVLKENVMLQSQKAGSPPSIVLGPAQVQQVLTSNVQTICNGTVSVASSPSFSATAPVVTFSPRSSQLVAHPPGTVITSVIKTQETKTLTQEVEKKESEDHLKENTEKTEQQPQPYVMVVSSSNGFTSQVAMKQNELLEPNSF
Sequence of ELF4 (Q99607 whole entry): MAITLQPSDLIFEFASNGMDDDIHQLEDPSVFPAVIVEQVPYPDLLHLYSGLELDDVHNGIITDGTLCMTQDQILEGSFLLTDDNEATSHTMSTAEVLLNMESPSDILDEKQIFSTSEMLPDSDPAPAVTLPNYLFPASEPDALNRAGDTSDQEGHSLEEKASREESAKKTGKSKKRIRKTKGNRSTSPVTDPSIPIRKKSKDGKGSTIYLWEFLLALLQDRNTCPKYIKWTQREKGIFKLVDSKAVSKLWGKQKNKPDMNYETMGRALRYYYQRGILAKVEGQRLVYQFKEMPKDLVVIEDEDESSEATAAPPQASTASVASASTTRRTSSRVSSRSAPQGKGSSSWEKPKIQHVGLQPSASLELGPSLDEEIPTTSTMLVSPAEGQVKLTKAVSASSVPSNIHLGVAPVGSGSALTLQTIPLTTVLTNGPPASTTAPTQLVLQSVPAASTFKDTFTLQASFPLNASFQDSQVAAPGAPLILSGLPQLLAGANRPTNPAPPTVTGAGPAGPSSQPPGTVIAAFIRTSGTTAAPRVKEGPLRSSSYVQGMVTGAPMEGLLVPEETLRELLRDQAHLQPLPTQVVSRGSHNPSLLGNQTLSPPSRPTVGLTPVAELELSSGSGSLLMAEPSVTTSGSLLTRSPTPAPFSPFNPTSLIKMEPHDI
Sequence of SPIB (Q01892 whole entry): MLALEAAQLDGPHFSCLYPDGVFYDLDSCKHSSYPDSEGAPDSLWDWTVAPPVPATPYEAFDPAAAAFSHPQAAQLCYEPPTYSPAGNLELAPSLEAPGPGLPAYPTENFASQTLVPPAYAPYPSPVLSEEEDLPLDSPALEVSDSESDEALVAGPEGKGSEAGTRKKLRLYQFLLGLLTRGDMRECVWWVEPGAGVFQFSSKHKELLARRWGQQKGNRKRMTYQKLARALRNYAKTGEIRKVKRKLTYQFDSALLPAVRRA

For GATCGA, the binding signal with HSF1 was 1.07 fold enrichment (6-mer frequency, TF over GST control).
Regarding ACGAGA, the binding signal in the assay with HSF1 was 1.14 fold enrichment (6-mer frequency, TF over GST control).
Turning to AACCGA, the binding signal with ELK1 is 1.02 fold enrichment (6-mer frequency, TF over GST control); with ELF1, 1.04 fold enrichment (6-mer frequency, TF over GST control); with SPIB it was 1.03 fold enrichment (6-mer frequency, TF over GST control); with ELK3, 1.01 fold enrichment (6-mer frequency, TF over GST control); with HSF1 it was 1.04 fold enrichment (6-mer frequency, TF over GST control); with SPIC, 1.09 fold enrichment (6-mer frequency, TF over GST control). In addition, the binding signal with ELF4 was 1.02 fold enrichment (6-mer frequency, TF over GST control); with ETV2 it was 1.13 fold enrichment (6-mer frequency, TF over GST control); with ELF3, 1.04 fold enrichment (6-mer frequency, TF over GST control); with ERF, 1 fold enrichment (6-mer frequency, TF over GST control); in the assay with ETV3L, 1.07 fold enrichment (6-mer frequency, TF over GST control); with ETS2 it was 1.03 fold enrichment (6-mer frequency, TF over GST control).
